Measured values as given in the supplement of paper PMC3334620.
The full ranking holds about 33,000 sequences; the median of “E-score (-0.5 to 0.5)” is about -0.035, and the highest 2% start at about 0.34. The entries come from a sample that favours the highest values as a whole.

target: T1, Mot3 (UniProt P54785); experiment: PBM E-score (8-mer binding enrichment) (E-score (-0.5 to 0.5)); higher = stronger / more preferred TF binding; conditions: protein concentration: 200 nM; construct: GST-full length
T1 sequence: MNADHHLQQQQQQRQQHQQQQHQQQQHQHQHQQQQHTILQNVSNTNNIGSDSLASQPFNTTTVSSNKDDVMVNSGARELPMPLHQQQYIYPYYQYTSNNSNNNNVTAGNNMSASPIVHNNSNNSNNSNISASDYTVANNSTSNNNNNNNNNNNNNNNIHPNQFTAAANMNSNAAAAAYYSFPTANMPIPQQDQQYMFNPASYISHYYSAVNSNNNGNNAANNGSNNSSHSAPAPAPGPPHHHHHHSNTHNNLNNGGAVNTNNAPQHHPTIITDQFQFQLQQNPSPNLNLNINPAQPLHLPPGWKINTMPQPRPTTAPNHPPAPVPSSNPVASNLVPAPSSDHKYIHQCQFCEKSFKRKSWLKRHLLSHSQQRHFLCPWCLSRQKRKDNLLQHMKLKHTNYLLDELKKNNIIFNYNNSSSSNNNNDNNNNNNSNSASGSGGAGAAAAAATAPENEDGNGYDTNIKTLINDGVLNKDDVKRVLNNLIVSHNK
Protocol: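 Universal 'all 10-mer' protein binding microarrays (Agilent AMADID 015681) probed with GST-tagged S. cerevisiae TFs (full-length or DBD) made by in vitro transcription/translation (PURExpress), about 100-200 nM. Bound TF was detected with fluorescent anti-GST. Each ungapped 8-mer (which stands for itself and its reverse complement) is scored by the PBM enrichment score (E-score), a modified Wilcoxon-Mann-Whitney statistic from -0.5 to +0.5, computed with the Universal PBM Analysis Suite. Scale: above 0.35 generally sequence-specific binding.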

| Sequence | PBM E-score |
| --- | --- |
| CCAAGGAA | 0.254 |
| AGCATAAC | 0.0259 |
| CCTGTCGA | 0.342 |
| GAGGAACC | 0.255 |
| AAGGTAAA | 0.334 |
| CTCACGAG | -0.266 |
| CAACAGGA | 0.172 |
| GGGAACCA | -0.175 |
| ATACAGAT | 0.0248 |
| CGGAAAAA | 0.0869 |
| ACGGAACT | -0.186 |
| GGCACGAA | 0.271 |
| TACCAATA | -0.253 |
| AACACGCA | 0.326 |
| AGTTCCTC | 0.0435 |
| ATCGGGGA | 0.0758 |
| AAATGTTA | 0.288 |
| CGCAGGTA | 0.35 |
| ACGCGGAG | 0.105 |
| CTAAGGCA | 0.452 |
| CTACTCGA | 0.0146 |
| AAAACTCA | 0.0802 |
| ACCCAGCC | -0.259 |
| ATCAACAG | 0.0788 |
| AGGAAAGC | 0.405 |

| Sequence | PBM E-score |
| --- | --- |
| AAGCGAGT | -0.0166 |
| ATGTTTTA | 0.362 |
| CTTCTCAC | -0.125 |
| CTTGCCTA | 0.488 |
| AGAGAATC | -0.0691 |
| ATTTCCCA | -0.0389 |
| AAAACATT | 0.187 |
| ACCTTCCT | 0.0149 |
| CCTTCAAA | 0.115 |
| ATTCCTTG | 0.0459 |
| CAAGGCAA | 0.479 |
| ATGCTTAG | 0.0516 |
| AAGGTCTG | -0.0775 |
| ATGTATAA | 0.256 |
| ATGTTACC | 0.237 |
| AACATGCT | 0.308 |
| ACCTGATA | 0.203 |
| AGGGCACA | 0.3 |
| ATTGGAGA | -0.179 |
| GGAAGGTA | 0.251 |
| CAAGGCAG | 0.0705 |
| TCCTGTAA | 0.338 |
| AACTTTCC | 0.0113 |
| AGCACGGA | 0.102 |
| TACATACA | 0.355 |

| Sequence | PBM E-score |
| --- | --- |
| ATAACATA | 0.344 |
| GGAGGCGA | -0.194 |
| CCGTATAG | -0.208 |
| GTTAGCCA | -0.136 |
| CGAGGCAC | 0.411 |
| AAATGGGG | -0.133 |
| ACATGCGC | 0.251 |
| ACTACATC | 0.173 |
| ACCAGCCA | -0.131 |
| CACTTCTG | -0.0864 |
| ATTTACTC | 0.159 |
| GAAAGGGA | 0.0421 |
| ACACGTTG | 0.305 |
| ACTACACT | 0.181 |
| AAGGCTCA | 0.336 |
| ACATGTAA | 0.437 |
| AAGTCCGT | -0.0474 |
| TCAAGGGA | -0.213 |
| TGTCTCAA | -0.078 |
| ACAACACA | 0.337 |
| CAACTGAG | 0.00667 |
| AACCTGTG | 0.357 |
| CGTGCCCC | 0.00946 |
| CACTGGCC | -0.267 |
| CGTCGCAA | -0.149 |

| Sequence | PBM E-score |
| --- | --- |
| CGGCAAAC | -0.217 |
| CAGGCATG | 0.358 |
| CATTCCTA | -0.129 |
| ATCATGTG | 0.198 |
| ACGGTGCC | 0.343 |
| GGCACCGA | 0.356 |
| ACGGAACC | 0.0959 |
| AATGTAAT | 0.377 |
| ACGTACCG | 0.00315 |
| ATGAGAAC | 0.00278 |
| AACACTGG | 0.00047 |
| ACGGCACT | -0.139 |
| GAGGCCCC | -0.242 |
| CACAGAAG | -0.00641 |
| CCTTTCTC | -0.0866 |
| AGTTCCTG | 0.403 |
| GGATTACC | -0.0377 |
| GGGAAACC | -0.00353 |
| ACTTACAC | 0.217 |
| ATACCTCG | 0.121 |
| CACATGTA | 0.344 |
| TGTGTAAA | 0.416 |
| ACGTGCCA | 0.00099 |
| ATGCAGGC | 0.342 |
| CCTGTGCG | 0.185 |

| Sequence | PBM E-score |
| --- | --- |
| ACAGGCGA | 0.0648 |
| AAGGAAAT | 0.426 |
| AGTCTGAA | -0.204 |
| ATACACAG | 0.332 |
| CTATGTAC | 0.378 |
| CGTGTCAC | 0.157 |
| ACAGGTTA | 0.155 |
| GGGAAGCA | -0.178 |
| AAGCCCCT | -0.195 |
| CTTACGTA | 0.211 |
| GCGTGTAC | 0.337 |
| GTGCCCCA | -0.248 |
| CTCTGTAC | 0.0774 |
| AATTTACC | 0.153 |
| AAGCCCAT | -0.253 |
| CCCTACAG | -0.128 |
| AGTAGAAG | 0.0882 |
| TTACACAA | 0.42 |
| CTCGAAAA | -0.084 |
| GAGGAGGC | -0.0566 |
| ACCCGACA | -0.0489 |
| CACTAGTG | -0.12 |
| AAGGAAAC | 0.423 |
| GACTTGCC | 0.127 |
| CAGTTGTA | 0.00216 |

| Sequence | PBM E-score |
| --- | --- |
| CTACCTGA | 0.0134 |
| ACAGTCAT | -0.0548 |
| ATTGGCCG | -0.176 |
| CGCTCAAG | -0.0197 |
| CTTGAAAG | 0.0362 |
| AGGTAATG | 0.279 |
| AGTACACC | 0.052 |
| GATCCATA | -0.201 |
| CTCGCCAA | -0.0783 |
| ACGTGTAT | 0.356 |
| ACGTGTTA | 0.351 |
| GGAAGGAC | -0.122 |
| ATGCCTGA | 0.376 |
| ATTAACAA | 0.328 |
| TAACTCCA | -0.179 |
| CGGCATCC | -0.0227 |
| AGGGCCCT | -0.368 |
| GAACATGA | 0.238 |
| ATACATCA | 0.16 |
| GGCCTGAA | -0.277 |
| TGAAGCCA | -0.0204 |
| ACACGATA | 0.345 |
| GAGGCACA | 0.47 |
| AACCAAAT | 0.127 |
| AGGCACTG | 0.483 |

| Sequence | PBM E-score |
| --- | --- |
| GAGGAACA | 0.176 |
| AAACGCTA | -0.0463 |
| AGGTAACA | 0.357 |
| CAGGAAAC | 0.445 |
| ATTTGTAA | 0.244 |
| ACATGTAG | 0.388 |
| GAATCTAA | -0.0012 |
| CGCGACGC | -0.148 |
| CATGTTTC | 0.24 |
| CGGCCTGC | -0.212 |
| CCAAGGCG | -0.0205 |
| AATATGTA | 0.277 |
| AGAACTAT | -0.0425 |
| AAAGGCGG | 0.0743 |
| CAAAGCAG | 0.05 |
| ACAGCCGT | -0.24 |
| GTACCTAA | 0.374 |
| TAGTAATA | 0.182 |
| GCGGACAC | -0.3 |
| CGGGGGGC | -0.295 |
| TATCAATA | 0.134 |
| GTATCCAA | -0.0981 |
| AAGGCACT | 0.486 |
| CAAAGGCC | -0.151 |
